Molecules are shown by their SMILES. The panel holds about 83,000 compounds, 20% with a hit somewhere; the sample as a whole holds those more often.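 Method: cells in 96-well plates; compound added at one concentration; 48 h incubation; percent growth measured; values under 10 scored active.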 A number with no mark means an inactive call. Calls of active or inactive are those of the source.

Common to all, as to test: NCI-60 one-dose screen, 48 h (100 = growth as untreated, 0 = no growth, -100 = all killed)
Holding throughout (details): 10 µM unless noted

Experiment [1] deals with NCI-H23 lung.
Experiment [2] deals with NCI-H226 lung.
The subject of experiment [3] is NCI-H322M lung.
Experiment [4] has as its system HOP-62 NSCLC.
For experiment [5], the system named is NCI-H460 lung.
For experiment [6], the system named is HOP-92 NSCLC.
Experiment [7] deals with NCI-H522 lung.
The subject of experiment [8] is A549/ATCC NSCLC.
Experiment [9] relates to 786-0 renal.
Experiment [10] has as its system COLO 205 colon.
The subject of experiment [11] is DU-145 prostate.
Experiment [12] relates to K-562 leukemia.
Experiment [13] has as its system MALME-3M melanoma.
Experiment [14] deals with RXF 393 renal.
Experiment [15] concerns SF-268 CNS.
In experiment [16] the test system is SF-295 CNS.
Experiment [17] deals with UACC-257 melanoma.
The subject of experiment [18] is M14 melanoma.
The subject of experiment [19] is MDA-MB-231 breast.
The test system of experiment [20] is SF-539 CNS.

On to `COc1cc(NCCCCCN)c2ncccc2c1`, for which the growth in experiment [1] was 100%; in [2] it was 112%; in experiment [3], 122%; in [4], 102%; in [5], 117%; in experiment [6], 117%. The growth was 137% in experiment [7]; 105% in experiment [8]; 119% in experiment [9]; 119% in experiment [10]; 119% in experiment [11]; 102% in [12]. In addition, the growth in [13] is 99%; in [14], 129%; in experiment [15], 106%; in experiment [16] it was 112%; in [17], 107%; in [18] it was 96.8%.

Take `COc1ccc(-c2ccc(C)n2-c2ccc(-c3nc4cc(Cl)ccc4s3)cc2)cc1`: the growth in experiment [1] is 83.4%; in [2], 78.7%; in experiment [3], 103%; in [4] it was 102%; in experiment [5], 99.7%; in experiment [6], 133%. The growth in experiment [7] was 98.8%; in experiment [8], 95.5%; in [9], 106%; in [10] it was 95.9%; in [11] it was 112%; in [13] it was 102%. Further, the growth in experiment [19] is 85.8%; in experiment [14], 114%; in [15] it was 111%; in [16], 96.6%; in experiment [20] it was 109%; in [17], 107%. Moreover, in experiment [18], the growth is 107%.

On to `N#Cc1ccc(N2Cc3ccccc3OC3=C2C(=O)c2c(O)ccc(O)c2C3=O)cc1`, for which the growth in experiment [1] is 14.2%; in experiment [2], 10.4%; in experiment [3] it was 66.8%; in experiment [4], 16%; in [5], 46.9%; in experiment [6], -66.2% (active). Also, the growth is -75.6% (active) in experiment [7]; 72.9% in experiment [8]; -42.9% (active) in experiment [9]; -69.3% (active) in experiment [10]; -91.8% (active) in experiment [11]; -56.4% (active) in [13]. The growth in [19] is -8.93% (active); in experiment [14], -50.5% (active); in experiment [15] it was 7.68% (active); in experiment [20] it was -17.5% (active); in experiment [18], -41.9% (active).

For `CC(C)C(C(=O)NCCN1CCOCC1)N1C(=O)/C(=C/c2ccc(Br)cc2)SC1=S` (stereo not drawn), the growth was 98.4% in experiment [1]; 107% in [2]; 100% in [3]; 104% in experiment [4]; 101% in experiment [5]; 104% in experiment [6]. Moreover, the growth is 95.9% in experiment [7]; 102% in [8]; 111% in experiment [10]; 108% in experiment [11]; 96% in experiment [12]; 106% in experiment [13]. The growth in experiment [19] is 108%; in [14] it was 125%; in experiment [15], 94.2%; in [16] it was 102%; in experiment [20], 98.6%; in [17], 106%. In experiment [18], the growth is 90.7%.

Take `CC(O)CN1CCCCC1` (stereo not drawn): the growth is 100% in [1]; 106% in [2]; 111% in [3]; 122% in [4]; 104% in experiment [5]; 111% in experiment [6]. Besides, the growth is 88.8% in experiment [7]; 105% in [8]; 105% in [9]; 111% in experiment [10]; 117% in experiment [11]; 112% in experiment [13]. Besides, the growth in experiment [19] is 105%; in experiment [14], 108%; in [15], 101%; in [16], 104%; in experiment [20] it was 111%; in [17] it was 104%. Besides, the growth in [18] was 105%.

With `CN1C=CN(Cc2ccc(-c3ccccn3)nc2)[CH-]1.CN1C=CN(Cc2ccc(-c3ccccn3)nc2)[CH-]1.[Au+3]`, the growth was 36.3% in [1]; 66.7% in [2]; -3% (active) in experiment [3]; 61.6% in [4]; 21.3% in experiment [5]; 66.6% in experiment [6]. Also, the growth is 34.2% in [7]; 45.2% in experiment [8]; 52.8% in [9]; 28.4% in experiment [10]; 21.9% in experiment [12]; 21.5% in [13]. The growth in [19] was 28.1%; in [14] it was 19.5%; in [15], 44.1%; in experiment [16], 17.3%; in [20], 17.4%; in experiment [17], 2.13% (active). The growth in experiment [18] is 35.6%.

As for `CCCCCCCC/C=C/CCCCCCCC1=NC(C)(C)CN1C(C)(C)CO`, the growth is 44.7% in experiment [1]; 86.2% in experiment [2]; 58.5% in experiment [3]; 30.6% in experiment [4]; -86.4% (active) in [5]; 20.3% in [6]. The growth in experiment [7] is 13%; in [8], 30.8%; in experiment [9] it was 60.3%; in experiment [10], -86.3% (active); in experiment [12], -58.6% (active); in experiment [13], -12.9% (active). Also, the growth in experiment [19] was 17.5%; in [14] it was 13.1%; in [15] it was 53.6%; in experiment [16], 86.9%; in [20] it was 77.1%; in [17], -28.5% (active). In [18], the growth is -84.7% (active).

Turning to `Nc1cc2c(cc1C(=O)c1cccc(F)c1)OCCO2`, the growth in [1] was 95.4%; in [2] it was 91.4%; in experiment [3], 98.5%; in experiment [4], 95%; in experiment [5], 104%; in experiment [6], 72.9%. The growth in experiment [7] is 87.3%; in experiment [8], 91.6%; in [9] it was 94%; in experiment [10] it was 111%; in experiment [11], 109%; in experiment [13], 109%. In addition, the growth in experiment [19] was 102%; in experiment [14], 104%; in [15] it was 98.4%; in experiment [16], 94.5%; in [20] it was 103%; in experiment [17], 93.4%. Further, the growth in experiment [18] was 107%.

For the molecule `CN(C)c1nc2c(N)ncnc2n1C1OC(CO)C(O)C1O` (stereo not drawn), the growth in experiment [1] was 110%; in experiment [2], 104%; in experiment [3], 122%; in [4], 103%; in experiment [5], 121%; in experiment [6], 98.1%. Moreover, the growth in experiment [7] was 108%; in experiment [8], 106%; in experiment [9] it was 99.2%; in experiment [10] it was 108%; in [11], 118%; in experiment [13], 88%. Besides, the growth in experiment [19] was 116%; in experiment [14], 113%; in experiment [15], 105%; in [16] it was 111%; in [20], 101%; in [17], 105%. Further, the growth in [18] is 102%.

These data come from PubChem BioAssay (NCI).
